Records with an inconclusive call do not appear. Activity calls are given as the source filed them. Calls follow the shape of the dose curve; as a rule, active = well fitted inhibition curve with a large enough effect; inconclusive = small, poorly fitted or top-dose-only effect; inactive = flat fitted curve, though single readings scatter.
Legend:
Assay in all cases: qHTS profiling for inhibitors of Plasmodium falciparum proliferation (AID 504749); also: nearly all actives have a fitted effect of over 60% in size
Conditions in all cases: P. falciparum in erythrocytes, SYBR Green DNA, 72 h; series mostly up to 28.7 µM
AA1029 = system: AA1029
Outline: (§1)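 Each compound contacts P. falciparum-infected red blood cells for 72 h at 37 C; lysis buffer (Tris, EDTA, saponin, Triton X, SYBR Green I) is added and fluorescence measured next morning; values normalized to controls.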

AS120 = system: AS120
Outline: as §1

ATS189 = system: ATS189
Outline: as §1

ATS95 = system: ATS95
Outline: as §1

C2A = system: C2A
Outline: as §1

CP185 = system: CP185
Outline: as §1

CP191 = system: CP191
Outline: as §1

CP192 = system: CP192
Outline: as §1

CP194 = system: CP194
Outline: as §1

CP201 = system: CP201
Outline: as §1

CP203 = system: CP203
Outline: as §1

CP211 = system: CP211
Outline: as §1

CP215 = system: CP215
Outline: as §1

CP217 = system: CP217
Outline: as §1

CP237 = system: CP237
Outline: as §1

CP238 = system: CP238
Outline: as §1

CP247 = system: CP247
Outline: as §1

CP250 = system: CP250
Outline: as §1

CP252 = system: CP252
Outline: as §1

CP256 = system: CP256
Outline: as §1

Measured: Potency
Potency is read from the fitted curve at half-maximal effect.

COCCOC(=O)C1=C(C)NC(C)=C(C(=O)OC/C=C/c2ccccc2)C1c1cccc([N+](=O)[O-])c1 (configuration not stated)
active: AA1029 8.91 µM | AS120 11.2 µM

NC(=O)NNc1ccccc1
inactive: all assays above

CCCOC(=O)c1ccccc1
inactive: all assays above

CCCCCCCCCCCCCCCCCCOCC(O)CO (configuration not stated)
inactive: all assays above

CCCCCCCCCCCCCCCC(=O)NCCO
inactive: all assays above

O=C(O)COc1nn(Cc2ccccc2)c2ccccc12
inactive: all assays above

O=c1cc(CO)occ1O
inactive: all assays above

NCC(=O)CCC(=O)O
inactive: all assays above

Nc1ncnc2c1ncn2[C@@H]1O[C@H](CO)[C@@H](O)[C@H]1O
inactive: all assays above

CCN(CC)CCSC(=O)C(c1ccccc1)c1ccccc1
inactive: all assays above

CC(=O)Nc1ccc(/C=N/NC(N)=S)cc1
inactive: all assays above

O=C1OC(OC(=O)c2cccnc2Nc2cccc(C(F)(F)F)c2)c2ccccc21 (configuration not stated)
inactive: all assays above

COc1ccc2c(c1)C(=O)N(CCc1ccc(S(=O)(=O)NC(=O)NC3CCCCC3)cc1)C(=O)C2(C)C
inactive: all assays above

CC(O)COc1ccccc1 (configuration not stated)
inactive: all assays above

CC1(C)[C@@H]2CC[C@@]1(C)C(=O)C2
inactive: all assays above

CCCCN(CCCC)CCCOC(=O)c1ccc(N)cc1
inactive: all assays above

C[C@](N)(Cc1ccc(O)cc1)C(=O)O
inactive: all assays above

CC(=O)CCC(=O)O
inactive: all assays above

O=S(=O)(O)c1cc(I)c(O)c2ncccc12
inactive: all assays above

O=C(O)c1ccccc1O
inactive: all assays above

NCCNCCNCCNCCN
inactive: all assays above

Cc1c(Cl)cccc1Nc1ccccc1C(=O)O
inactive: all assays above

CCCCOC(=O)c1ccc(O)cc1
inactive: all assays above

COc1ccc(S(=O)(=O)Nc2nnc(CC(C)C)s2)cc1
inactive: all assays above

O=C(O)c1ccccc1-c1ccc(C(F)(F)F)cc1
inactive: all assays above

N[C@@H](CSCCCO)C(=O)O
inactive: all assays above

O=C1O[C@H]([C@@H](O)CO)C(O)=C1O
inactive: all assays above

COc1cc(C)c(Cc2cnc(N)nc2N)cc1OC
inactive: all assays above

CCCCCCCCCCCCOS(=O)(=O)O
inactive: all assays above

Reference: PubChem BioAssay (NCATS)
